Reference: PubChem BioAssay (NCATS)
Inconclusive results are not listed. Unless noted, calls follow the shape of the full dose curve.

Target: Glucocorticoid receptor (Homo sapiens) (UniProt P04150)
Test: GR-EFC Redistribution (AID 451); also: potency is read from the fitted curve at half-maximal effect
Details: CHO-K1 GR-EFC translocation, beta-gal luminescence, 2 h
Outline: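 CHO-K1 cells stably expressing nuclear-localized β-gal enzyme acceptor and GR fused C-terminally to the enzyme donor fragment; ligand-driven nuclear translocation restores β-gal by complementation. Compounds titrated up to 46 uM final, 2 h at 37 °C; luminescence read.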

Sequence of Glucocorticoid receptor (Homo sapiens) (P04150 whole entry, looked up): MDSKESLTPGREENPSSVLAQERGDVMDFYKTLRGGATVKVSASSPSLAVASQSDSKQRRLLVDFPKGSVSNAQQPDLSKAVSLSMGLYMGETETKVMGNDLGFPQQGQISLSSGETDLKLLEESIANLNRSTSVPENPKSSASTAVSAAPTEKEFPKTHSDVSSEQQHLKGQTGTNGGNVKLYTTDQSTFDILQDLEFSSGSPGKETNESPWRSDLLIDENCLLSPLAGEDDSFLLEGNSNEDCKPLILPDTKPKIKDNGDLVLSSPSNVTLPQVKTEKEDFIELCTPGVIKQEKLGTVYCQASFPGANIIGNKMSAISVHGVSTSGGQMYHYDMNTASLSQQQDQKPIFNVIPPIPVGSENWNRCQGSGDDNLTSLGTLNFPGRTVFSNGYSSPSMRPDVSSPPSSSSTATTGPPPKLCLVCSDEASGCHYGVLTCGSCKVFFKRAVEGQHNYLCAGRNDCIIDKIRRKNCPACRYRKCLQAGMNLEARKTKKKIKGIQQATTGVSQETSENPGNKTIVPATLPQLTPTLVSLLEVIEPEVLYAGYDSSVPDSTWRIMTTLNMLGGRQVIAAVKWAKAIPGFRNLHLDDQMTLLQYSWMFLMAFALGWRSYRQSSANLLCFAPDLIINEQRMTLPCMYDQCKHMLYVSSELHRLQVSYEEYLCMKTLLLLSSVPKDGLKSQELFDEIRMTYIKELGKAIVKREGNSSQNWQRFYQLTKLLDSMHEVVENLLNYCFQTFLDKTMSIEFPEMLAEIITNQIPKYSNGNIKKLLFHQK

Potency, inactive:
COCCn1c(=O)c(-c2ccc(OC)cc2)nc2cnc(Nc3ccccc3)nc21 > 46 µM
CN(C)Cc1ccccc1-c1cncnc1Nc1ccc(F)cc1 > 46 µM
N#Cc1cccc(NC(=O)N2CC3(CCN(C(=O)c4cnccn4)CC3)C2)c1 > 46 µM
COc1ccc(C(=O)N2CCC3(CCCN(c4ccc(-c5ccccc5)cc4)C3)CC2)cc1 > 46 µM
N#CCCn1c(=O)cnc2cnc(Nc3ccccc3)nc21 > 46 µM
O=C(c1ccncc1)N1CCC[C@@]2(CCN(Cc3cc(C(F)(F)F)cc(C(F)(F)F)c3)C2)C1 > 46 µM
Cn1cccc1C(=O)N1CCC[C@@]2(CCN(c3cccc(-c4ccccc4)c3)C2)C1 > 46 µM
N#Cc1ccc(CN2CCC3(CC2)CCN(C(=O)c2cnccn2)CC3)cc1 > 46 µM
CCNc1ncc2nc(-c3cccs3)c(=O)n(-c3ccc(OC)cc3)c2n1 > 46 µM
c1cncc(-c2nc(NCCN3CCOCC3)c3ccccc3n2)c1 > 46 µM
O=C(Nc1cccc(F)c1)N1CCC2(CC1)CCN(C(=O)c1ccncc1)CC2 > 46 µM
O=C(Oc1ccccc1)N1CCC[C@@]2(CCN(c3ccccc3)C2)C1 > 46 µM
CC(=O)N1CCC2(CC1)CCN(c1ccccc1)CC2 > 46 µM
O=C(c1ccco1)N1CCC2(CCCN(c3cccc(-c4ccccc4)c3)C2)CC1 > 46 µM
O=C(Oc1ccccc1)N1CCC2(CC1)CCN(c1ccccn1)CC2 > 46 µM
O=C(c1csnn1)N1CCC2(CCCN(c3ccccn3)C2)CC1 > 46 µM
Cc1cccc(CNc2cc(-c3ccccc3C)ncn2)c1 > 46 µM
O=S(=O)(c1ccccc1)N1CCC2(CCCN(Cc3ccccc3)C2)CC1 > 46 µM
COc1ccc(C(=O)N2CCC3(CCCN(c4ccncc4)C3)CC2)cc1 > 46 µM
O=C(c1ccncc1)N1CCC2(CCN(Cc3cc(C(F)(F)F)cc(C(F)(F)F)c3)CC2)CC1 > 46 µM
O=c1c(CCc2ccccc2)nc2cnc(Nc3ccccc3)nc2n1Cc1cccs1 > 46 µM
O=S(=O)(c1ccccc1)N1CCC2(CCCN(c3ccccc3)C2)CC1 > 46 µM
Cc1noc(C)c1C(=O)N1CCC2(CCCN(c3ccccn3)C2)CC1 > 46 µM
Cn1cccc1C(=O)N1CCC2(CCCN(Cc3nccs3)C2)CC1 > 46 µM
O=C(c1ccco1)N1CCC2(CCN(Cc3cc(C(F)(F)F)cc(C(F)(F)F)c3)CC2)CC1 > 46 µM
Cn1cccc1C(=O)N1CCC2(CCCN(C(=O)Nc3cccc(C#N)c3)C2)CC1 > 46 µM
CC(=O)N1CCC2(CCN(Cc3ccc(C#N)cc3)CC2)CC1 > 46 µM
O=C(c1ccncc1)N1CCC2(CCCN(c3ncccn3)C2)CC1 > 46 µM
O=C(c1cnccn1)N1CCC2(CCCN(c3ccncc3)C2)CC1 > 46 µM
N#CCCn1c(=O)c(-c2cccs2)nc2cnc(Oc3ccccc3)nc21 > 46 µM
O=C(c1cccc(F)c1)N1CCC2(CC1)CCN(c1ccccn1)CC2 > 46 µM
O=C(Nc1cccc(F)c1)N1CC2(CCN(C(=O)c3ccncc3)CC2)C1 > 46 µM
O=C(c1ccco1)N1CCC2(CC1)CCN(c1ccccn1)CC2 > 46 µM
COCCn1c(=O)c(-c2cccs2)nc2cnc(OCc3ccccc3)nc21 > 46 µM
O=C(Nc1cccc(F)c1)N1CCCC2(CCN(C(=O)c3ccco3)CC2)C1 > 46 µM
O=C(Nc1ccccc1)N1CCCC2(CCN(C(=O)c3cccc(F)c3)CC2)C1 > 46 µM
O=C(c1cnccn1)N1CCC2(CC1)CCN(c1cccc(-c3ccccc3)c1)CC2 > 46 µM
O=C(c1cccc(F)c1)N1CCC2(CCCN(c3ccccc3)C2)CC1 > 46 µM
O=S(=O)(c1ccccc1)N1CCC2(CCCN(c3ccncc3)C2)CC1 > 46 µM

Target: Mitogen-activated protein kinase 10 (Mus musculus) (UniProt Q61831)
Test: JNK3 AlphaScreen Assay (AID 530; active = well fitted curve in either direction with a large enough effect, not every such curve was filed as active;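 also: kinase came from lysate of stimulated human HepG2 cells; signal reports phosphorylation of biotinylated GST-cJun 1-79 at Ser73 with 10 µM ATP; % is scaled to controls: 0 for no effect and ±100 for the full control effect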)
Details: JNK3 lysate, c-Jun phosphorylation; series mostly up to 57.1 µM; activity change, negative = inhibition: at the top concentration
Outline: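 Inhibitors reduce antibody binding to phosphorylated biotin-cJun, lowering AlphaScreen luminescence. Lysates from HepG2 cells pre-activated by IL-1beta plus TNF-alpha supplied JNK3; compounds were titrated.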

Activity change, negative = inhibition, inactive:
COCCn1c(=O)c(-c2ccc(OC)cc2)nc2cnc(Nc3ccccc3)nc21 4.98%
CN(C)Cc1ccccc1-c1cncnc1Nc1ccc(F)cc1 3.85%
COc1ccc(C(=O)N2CCC3(CCCN(c4ccc(-c5ccccc5)cc4)C3)CC2)cc1 -25.3%
N#CCCn1c(=O)cnc2cnc(Nc3ccccc3)nc21 -15.6%
O=C(c1ccncc1)N1CCC[C@@]2(CCN(Cc3cc(C(F)(F)F)cc(C(F)(F)F)c3)C2)C1 2.4%
N#Cc1ccc(CN2CCC3(CC2)CCN(C(=O)c2cnccn2)CC3)cc1 -0.462%
CCNc1ncc2nc(-c3cccs3)c(=O)n(-c3ccc(OC)cc3)c2n1 8.34%
O=C(Nc1cccc(F)c1)N1CCC2(CC1)CCN(C(=O)c1ccncc1)CC2 1.76%
O=C(Oc1ccccc1)N1CCC[C@@]2(CCN(c3ccccc3)C2)C1 3.92%
CC(=O)N1CCC2(CC1)CCN(c1ccccc1)CC2 0.0324%
O=C(c1ccco1)N1CCC2(CCCN(c3cccc(-c4ccccc4)c3)C2)CC1 -23.9%
O=C(Oc1ccccc1)N1CCC2(CC1)CCN(c1ccccn1)CC2 -6.94%
O=C(c1csnn1)N1CCC2(CCCN(c3ccccn3)C2)CC1 4.95%
Cc1cccc(CNc2cc(-c3ccccc3C)ncn2)c1 15.9%
O=S(=O)(c1ccccc1)N1CCC2(CCCN(Cc3ccccc3)C2)CC1 2.16%
COc1ccc(C(=O)N2CCC3(CCCN(c4ccncc4)C3)CC2)cc1 4.44%
O=C(c1ccncc1)N1CCC2(CCN(Cc3cc(C(F)(F)F)cc(C(F)(F)F)c3)CC2)CC1 0.18%
O=c1c(CCc2ccccc2)nc2cnc(Nc3ccccc3)nc2n1Cc1cccs1 -5.47%
Cc1noc(C)c1C(=O)N1CCC2(CCCN(c3ccccn3)C2)CC1 0.332%
Cn1cccc1C(=O)N1CCC2(CCCN(Cc3nccs3)C2)CC1 0.706%
O=C(c1ccco1)N1CCC2(CCN(Cc3cc(C(F)(F)F)cc(C(F)(F)F)c3)CC2)CC1 -6.13%
Cn1cccc1C(=O)N1CCC2(CCCN(C(=O)Nc3cccc(C#N)c3)C2)CC1 -4.1%
CC(=O)N1CCC2(CCN(Cc3ccc(C#N)cc3)CC2)CC1 -13.8%
O=C(c1ccncc1)N1CCC2(CCCN(c3ncccn3)C2)CC1 -3.54%
O=C(c1cnccn1)N1CCC2(CCCN(c3ccncc3)C2)CC1 0.967%
N#CCCn1c(=O)c(-c2cccs2)nc2cnc(Oc3ccccc3)nc21 1.96%
O=C(c1cccc(F)c1)N1CCC2(CC1)CCN(c1ccccn1)CC2 2.41%
O=C(Nc1cccc(F)c1)N1CC2(CCN(C(=O)c3ccncc3)CC2)C1 1.25%
O=C(c1ccco1)N1CCC2(CC1)CCN(c1ccccn1)CC2 -2.17%
COCCn1c(=O)c(-c2cccs2)nc2cnc(OCc3ccccc3)nc21 17.1%
O=C(Nc1cccc(F)c1)N1CCCC2(CCN(C(=O)c3ccco3)CC2)C1 -9.16%
O=C(Nc1ccccc1)N1CCCC2(CCN(C(=O)c3cccc(F)c3)CC2)C1 -9.1%
O=S(=O)(c1ccccc1)N1CCC2(CCCN(c3ccncc3)C2)CC1 3.14%
